Over roughly 25,000 sequences, “ln(normalized median fluorescence intensity)” has its median near 9.3; the highest 2% begin near 10. The entries come from a sample that favours the highest values as a whole.
The sequences below were run on PF3D7_0420300 AP2 domain 1 (GST-tagged) (assay: gcPBM binding intensity (ln(normalized median fluorescence intensity)); higher = stronger DNA binding).
Summary of the method: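 In this array assay, P. falciparum DNA-binding domains with a GST tag, expressed in E. coli, were applied for 1 h to primer-extended double-stranded 36-bp intergenic genomic probes and negative controls on an Agilent 4 × 180k array. Bound protein was visualised with Alexa488 anti-GST antibody at 488 nm. Binding intensity is the highest Masliner-normalised natural-log median intensity across replicate spots of either probe orientation.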

Sequence | gcPBM binding intensity (ln)
GGGGGGAGGGTGAATACACACGTAATAATCATAAAC [CACACA_site8502] | 10.3
CACATACACATACACATACACACGCATAGAAACATA [CACACA_site2136] | 9.79
TAAAAAATAAAAATTGCACACTAAAAAATTACGCAC [CACACA_site9129] | 9.48
ACCTATTTCAAACACACACACACACTAACAAACATA [CACACA_site8233] | 10.3
TTTTGTTATTATAAATAGTAACATTTGTGAATATAT [TGCATGCA_negctrl_site132] | 8.92
AACATAAAAATTGAAGCACACACACTAATGAAATAC [CACACA_site8287] | 10.2
TTTTCAATTTTTTATGAACACACAAAAAAAAAAAAA [CACACA_site8808] | 8.77
AAAAATTATAGAAAAGTGCAATACATGTTACACCAT | 9.28
AAAAAAAAAAAAAAAAAAAAAAAAAAATGAGATACA [GTGCAC_negctrl_site160] | 9.13
TATATATATTTATACACACACATATATTTATATATT [CACACA_site484] | 9.7
ATATTATATATATACACACACACATGCATGCACATA [CACACA_site7917] | 10.1
TATGAAATATTTATACACAGAACTTCATAATTTTCA [TGCATGCA_negctrl_site509] | 9.04
ATATATGATGTAAAAGCACACATATATATATATATA [CACACA_site9330] | 9.21
ATAACAAAATAAAACACACACACAAATGTACAGATA [CACACA_site5358] | 10.3
TATATAGTAATATATACACACACTTGTCTTGTAAAA [CACACA_site990] | 9.56
CTAGCAAATACATACACACACACACGGATACCTATA [CACACA_site7609] | 10.2
AATACACGCAGACACACACACACACGCACATATATA [CACACA_site6447] | 10.3
GAAGGAAATAATAGTAGTACAAATGGTAAGAAATAT [XGTACX_site5845] | 9.7
AATATATAAATATATACACACAAAAACATATATATA [CACACA_site1318] | 9.8

Sequence | gcPBM binding intensity (ln)
ATTTATGAAAAATGTACACACATCAAATGCTTATAT [CACACA_site4068] | 9.42
TACAGATACGGACACACACACACACCCAGACAAAAA [CACACA_site4432] | 10
ATAAAACAAAAACACACACACATACACAAAAAAAAA [CACACA_site3848] | 10.2
GTTAAAAAAAGGAGAGATCTCACACAAATATATATA [GTGCAC_negctrl_site117] | 9.22
CAAACCCACCAACACACACACACAAAAATGATTAAA [CACACA_site2432] | 9.82
TACATACATACATACACACACACATATAAATACATA [CACACA_site4626] | 10.2
CGCGCCCAGAAACACACACACACACCGATATATATA [CACACA_site5250] | 10.3
AATATATATAAATATTGTACAAAAATATATATATAT [XGTACX_site2910] | 9.26
CATACAGATATATATACACACATACAGATAAATACA [CACACA_site4592] | 9.83
GTACACATATATATATATATATATATATATATATAT [CACACA_negctrl_site800] | 9.25
CATACATACAGACACACACACATATATATATATATA [CACACA_site2920] | 9.91
AAAAAAATAAAACACACACACAAAAAAATAAAAATA [CACACA_site465] | 10.2
ATATATAACTTTTCTTAACACACAAAAAACAAAAAT [CACACA_site8748] | 9.56
TAAACACCCATATAAACACACATACATACATACATA [CACACA_site5383] | 9.7
AAAAATTTGGCATACACACACACACCGACACAGACA [CACACA_site4489] | 10.1
CATACATACAAACACACACACACACCCATATATATA [CACACA_site2918] | 10.4
TATACACCCGGACACACACACATATATATATATATA [CACACA_site5030] | 9.94
TATCATTTCATATCAAGTACAAACATTTTACATATA [XGTACX_site5307] | 9.12
TATTGCCCTTGACACACACACATATAAATAAATATA [CACACA_site7220] | 9.84

Sequence | gcPBM binding intensity (ln)
CTTATATATTGCCCTTCACACACACCCATATATATA [CACACA_site8795] | 10.1
AAAATACATAAACACACACACACACCGATATATATA [CACACA_site9186] | 10.3
GATATATAAATAAATACACACATAAAATAGAAATAT [CACACA_site6881] | 9.93
ATATTATTATTAGTTTCACACATTTAATGAAACTAA [CACACA_site5677] | 9.03
TATAAGAAAAATAACACACACATAAACATAAATACA [CACACA_site5536] | 9.87
TTTTATAAATCTAAACGTATCTAAATGAATAATTAA [GTGCAC_negctrl_site44] | 8.84
TAATTATGCCAACACACACACACACCCAACTAAAAA [CACACA_site8823] | 10.2
TTTTTATTATAAGGTCGTACAATTGTAATTATTGTA [XGTACX_site1413] | 9.23
AAAAAATAATTGAAGTGTACGTACAATGATTTTACT [XGTACX_site7663] | 9.35
CGTATGTATATATATATACACACTTCTGTGATACGA [CACACA_site1949] | 9.33
TTTGTGATATTATATTGTACCCTATATTTATTATAA [XGTACX_site4240] | 9.56
TACCCACTAAAATACACACACACACCCACATATATA [CACACA_site6141] | 10.2
TACAAACACCCATATACACACAAAAAAAAAATAAAA [CACACA_site5421] | 9.55
TAATAATAGAAACACACACACATAGACATATATATA [CACACA_site1307] | 10.1
CTGTCTGCAGATATGGTGCATTTGTAAGATCTTACA [GTGCAC_site9870] | 9.13
ATGGACAAAAAATATATACACACGAGGAAACCAACA [CACACA_site3726] | 10.1
TACACCCACCAACACACACACACACTAATAAAAAAA [CACACA_site8060] | 10.1
TTATTATTAAGACACACACACAAAAAAAAAAAAAAA [CACACA_site6805] | 9.73
TAACAAAATGTAAATAAACACACATATATATATATA [CACACA_site8352] | 9.37
